Data from PubChem BioAssay (Tox21).
Results filed as inconclusive are left out. Where a call stands in place of a potency, no number is given. Values without a mark were called inactive. The source made the active and inactive calls. Calls follow the shape of the full dose curve.

Test: qHTS assay for small molecule disruptors of the mitochondrial membrane potential - cell viability (AID 720634);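 also: human HepG2 liver cancer cells; nearly all actives have a fitted effect of over 20% in size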
Conditions: HepG2 viability, ATP luminescence (CellTiter-Glo), 1 h; series mostly up to 83.2 µM
Source text: U.S. Tox21 Program National Center for Advancing Translational Sciences [NCATS] NIH Chemical Genomics Center [NCGC] U.S. Environmental Protection Agency [EPA] National Institutes of Environmental Health Sciences [NIEHS] National Toxicology Program [NTP] U.S. Food and Drug Administration [FDA] Tox21 Assay Overview: Mitochondrial membrane potential (MMP), one of the parameters for mitochondrial function, is generated by mitochondrial electron transport chain that creates an electrochemical gradient by a series of redox reactions. This gradient drives the synthesis of ATP, a crucial molecule for various cellular processes. Measuring MMP in living cells is commonly used to assess the effect of chemicals on mitochondrial function; decreases in MMP can be detected using lipophilic cationic fluorescent dyes. […] The dye accumulates in the mitochondria of healthy cells as aggregates, with red fluorescence. The mitochondrial potential decreases and the dye could not accumulate in the mitochondria and remains in the cytoplasm in monomers, with green fluorescence. In addition to the mitochondrial potential assay, these cells were also used to test the cytotoxicity by determining the cell viability in the culture based on the quantitation of ATP present. The cytotoxicity was measured in the same assay well of MMP assay.
Tox21 Assay Protocol Summary: 2,000 HepG2 cells in 5 uL/well were dispensed into black, clear-bottom 1536-well plates using a Multidrop Combi (Thermo Scientific) dispenser. The assay plates were incubated for an overnight at 37 C to allow cells to attach to the wells, followed by the transfer of 23 nL compound or DMSO vehicle by a pin tool (Kalypsys). The plates were incubated for 1 hr at 37 C and 5% CO2, followed by the addition of 5 uL of 2X m-MPI dye into each well using Flying Reagent Dispenser (Aurora Discovery) and then CellTiter-Glo reagent was added at 4 uL/well and incubated 30 min at room temperature. Then luminescence intensity was quantified on a ViewLux CCD-based plate reader.
For `CC(C)CCCCCOC(=O)CS`, the Potency was “inactive”.
With `CC(C)(C)N` the Potency was “inactive”.
For `c1ccc(CN(Cc2ccccc2)Cc2ccccc2)cc1`, the Potency was “inactive”.
With `SCCOCCOCCS` the Potency was “inactive”.
For `CCOc1ccc2c(c1)C(C)CC(C)(C)N2` (stereo not given), the Potency was “inactive”.
For `S=c1[nH][nH]c(=S)s1`, the Potency was “inactive”.
In the case of `O=C1c2ccccc2C(=O)C1c1ccc2cc(S(=O)(=O)O)cc(S(=O)(=O)O)c2n1`, the Potency is reported as “inactive”.
In the case of `CC(=O)c1cccnc1`, the Potency is reported as “inactive”.
With `O=C(OCCOCCOCCOC(=O)c1ccccc1)c1ccccc1` the Potency was “inactive”.
With `O=c1[nH][nH]c2ccccc12` the Potency was “inactive”.
In the case of `O=Cc1ccc(Cl)c([N+](=O)[O-])c1`, the Potency is reported as “inactive”.
For `O=C(O)c1ccc2c(c1)nc(C(=O)NC1CCN(C3CC3)CC1)n2Cc1cc(-c2ccc(Cl)s2)on1`, the Potency was “inactive”.
With `CCc1ccc(C(=O)C(C)CN2CCCCC2)cc1` (stereo not given) the Potency was “inactive”.
For `COc1cccc([C@H](O)C2CCN(CCc3ccc(F)cc3)CC2)c1OC`, the Potency was “inactive”.
For `CCCCCCOC(=O)c1ccccc1`, the Potency was “inactive”.
For `C=C[Si](OCC)(OCC)OCC`, the Potency was “inactive”.
Work on `CCCCCCCCCCCCCCCCCCCl` yielded an activity change, negative = cytotoxicity of -4.97% [at 8.08 µM].
With `O=[N+]([O-])c1cccc(I)c1` the Potency was “inactive”.
With `O=C(NC1CCN(CCc2c[nH]c3ccccc23)CC1)c1ccccc1` the Potency was “inactive”.
With `CC(=O)OCC(=O)[C@@]1(O)CC[C@H]2[C@@H]3CCC4=CC(=O)C=C[C@]4(C)[C@@]3(F)[C@@H](O)C[C@@]21C` the Potency was “inactive”.
In the case of `CCCCCCCCCCCCSCCOCCO`, the Potency is reported as “inactive”.
With `CCCCCC1CCC(=O)O1` (stereo not given) the Potency was “inactive”.
For `COc1cc(C)c(Cc2cnc(N)nc2N)cc1OC`, the Potency was “inactive”.
For `FC1(F)C(F)(F)C(F)(F)C2(F)C(F)(C1(F)F)C(F)(F)C(F)(F)C1(F)C(F)(F)C(F)(F)C(F)(F)C(F)(F)C12F` (stereo not given), the Potency was “inactive”.
In the case of `CCC(=O)O[C@@H]1C[C@H]2CC[C@]1(C)C2(C)C`, the Potency is reported as “inactive”.
With `CCCCCCCCCCCCN1CCOCC1` the Potency was “inactive”.
For `Cc1c(Cl)cccc1Nc1ccccc1C(=O)O`, the Potency was “inactive”.
For `O=C1c2ccccc2C(=O)c2c1ccc(O)c2O`, the Potency was “inactive”.
In the case of `CC(=O)CC/C=C(\C)CC/C=C(\C)CC/C=C(\C)CCC=C(C)C`, the Potency is reported as “inactive”.
With `CC(O)CN` (stereo not given) the Potency was “inactive”.
In the case of `CC(C)Cc1nccs1`, the Potency is reported as “inactive”.
For `CCc1c(C)[nH]c2c1C(=O)C(CN1CCOCC1)CC2` (stereo not given), the Potency was “inactive”.
In the case of `C/C(=C\C(C)CC(C)CC(C)C)C1CC(=O)OC1=O` (stereo not given), the Potency is reported as “inactive”.
For `O=C1OC(=O)C2CC=CCC12` (stereo not given), the Potency was “inactive”.
With `Cc1nc2sccn2c(=O)c1CCN1CCC(=C(c2ccc(F)cc2)c2ccc(F)cc2)CC1` the Potency was “inactive”.
For `Cc1c(-c2cccnc2)c2ccccc2n1CCCCC(=O)O`, the Potency was “inactive”.
With `O=C(OC1C[C@H]2CC[C@@H](C1)[N+]21CCCC1)C(O)(c1ccccc1)c1ccccc1` (stereo not given in full) the Potency was “inactive”.
For `Cc1nc(C)c(C)nc1C`, the Potency was “inactive”.
With `CC(=O)Nc1ccccc1O` the Potency was “inactive”.
With `CCOCCn1c(N2CCCN(C)CC2)nc2ccccc21` the Potency was “inactive”.
